MsrA act – bovine MsrA enzyme activators, primary screen, biochemical, absorbance, HTS. Methionine sulfoxide reductase A (Bos taurus). purified bovine MsrA, absorbance read-out. activation, % at 10.6 µM. 360,000 compounds, 0.3% hits. AID 602163, 2012; in the data active means activation above about 7.5%;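 further: 0% = vehicle and 100% = reference activator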
MsrA inh – bovine MsrA enzyme inhibitors, primary screen, biochemical, absorbance, HTS; Methionine sulfoxide reductase A (Bos taurus); purified bovine MsrA, absorbance read-out; inhibition, % at 15.5 µM; 360,000 compounds, 0.75% hits;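 further: 0% = vehicle wells with enzyme and 100% = reference inhibitor wells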
DAGLB inh – DAGLB lipase inhibitors, primary screen, biochemical, fluorescence, HTS; HEK293T DAGLB membrane lysate, EnzChek fluorogenic substrate; inhibition, % at 5.17 µM; 340,000 compounds, 0.059% hits; in the data active means inhibition above about 34%;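 further: 0% = enzyme with vehicle and 100% = wells lacking enzyme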
DSG3 Ab inh – inhibitors of pemphigus antibody binding to DSG3, primary screen, biochemical, bead-based, flow cytometry, scFv-GFP. 310,000 compounds, 0.48% hits. binding (percent of control), % at 10 µM. Desmoglein-3 (Homo sapiens), P32926. DSG3-coupled beads, scFv-anti-DSG3-GFP binding; hits give low values;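 active means binding more than 3 SD below its plate's average and above zero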;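 further: hits lower antibody fragment binding to DSG3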
Target sequence (P32926 whole entry, looked up, the tested form may be a part): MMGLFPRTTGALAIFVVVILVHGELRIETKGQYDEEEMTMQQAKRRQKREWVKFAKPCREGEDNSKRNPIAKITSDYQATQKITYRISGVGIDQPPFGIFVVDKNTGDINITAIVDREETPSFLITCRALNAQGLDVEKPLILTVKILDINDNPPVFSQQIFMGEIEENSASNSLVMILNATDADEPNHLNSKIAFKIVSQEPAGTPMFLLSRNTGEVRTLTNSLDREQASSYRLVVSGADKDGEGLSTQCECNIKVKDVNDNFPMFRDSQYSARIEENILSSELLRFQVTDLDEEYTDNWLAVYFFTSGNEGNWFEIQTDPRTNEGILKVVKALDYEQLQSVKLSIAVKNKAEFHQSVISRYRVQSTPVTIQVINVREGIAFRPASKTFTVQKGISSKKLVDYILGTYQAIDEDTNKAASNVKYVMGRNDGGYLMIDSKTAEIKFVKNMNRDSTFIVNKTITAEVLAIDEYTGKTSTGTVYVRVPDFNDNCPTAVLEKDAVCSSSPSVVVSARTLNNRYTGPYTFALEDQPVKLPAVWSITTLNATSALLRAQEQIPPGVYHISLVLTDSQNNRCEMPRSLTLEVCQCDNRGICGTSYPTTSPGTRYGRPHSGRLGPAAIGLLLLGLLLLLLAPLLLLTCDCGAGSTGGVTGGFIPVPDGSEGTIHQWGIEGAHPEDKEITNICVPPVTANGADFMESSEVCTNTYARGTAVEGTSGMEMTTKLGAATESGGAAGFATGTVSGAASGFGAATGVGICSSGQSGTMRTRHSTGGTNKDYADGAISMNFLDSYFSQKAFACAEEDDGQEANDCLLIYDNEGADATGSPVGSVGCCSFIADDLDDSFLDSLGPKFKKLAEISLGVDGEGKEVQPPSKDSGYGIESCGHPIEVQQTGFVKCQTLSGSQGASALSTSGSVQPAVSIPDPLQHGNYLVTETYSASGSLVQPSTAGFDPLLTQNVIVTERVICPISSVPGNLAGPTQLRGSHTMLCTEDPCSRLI
rCAG binder – binders of r(CAG) RNA repeats, primary screen, biochemical, fluorescence; r(CAG) RNA repeat, TO-PRO-1 dye displacement fluorescence; 370,000 compounds, 1.3% hits; AID 651821, 2012; inhibition, % at 3 µM;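 active means inhibition above the plate cutoff, the mean of all test compounds on that plate plus 3 SD, cut at about 35% in these data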;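 further: 0% = DMSO alone and 100% = 100 µM mitoxantrone as full dye displacement; higher means more dye released from RNA so lower well fluorescence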
NadD inh – inhibitors of S. aureus NadD, primary screen, biochemical, colorimetric, uHTS | Nicotinate-nucleotide adenylyltransferase NadD (Staphylococcus aureus N315) | purified NadD enzyme, colorimetric absorbance read-out | inhibition, % at 20 µM | 360,000 compounds, 0.78% hits; in the data active means inhibition above about 26%
MsrA conf – bovine MsrA inhibitors, retest, confirmation, biochemical, absorbance, HTS; purified bovine MsrA, absorbance read-out; shares compounds with MsrA inh; 2,300 compounds, 41% hits; inhibition, % at 15.5 µM;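 further: coupled to thioredoxin reductase with NADPH and selenocystamine and DMSO as substrate; 0% = vehicle only and 100% = full effect of reference inhibitor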
* = called active by the depositor; x = not tested or not shown. Rows were chosen to be rich in hits. Some 3.2% of all compounds tested hit in one or more screens of this group. Unless noted, no stated cut-off is given here; in the data, active means inhibition above about 4.5%; inactive means the rest.

SMILES | MsrA act | MsrA inh | DAGLB inh | DSG3 Ab inh | rCAG binder | NadD inh | MsrA conf
NC(=NCc1ccccc1)NC(=O)OCc1ccccc1 | x | x | x | x | 1 | x | x
CCc1nc(N)c(C#N)c(-c2cccnc2)c1C | -1 | 4.7* | 0 | 97 | -2 | -5 | 1
CC(=O)N1CCc2cc(S(=O)(=O)NCCC(=O)N(C)Cc3ccccc3F)ccc21 | x | x | x | x | 5 | x | x
COCCNC(=S)N/N=C(\C)c1cc2ccccc2o1 | -2 | 8.2* | 2 | 104 | 2 | -1 | 5.2*
Cc1[nH]c2ccccc2c1/C=N/NC(=O)c1ccccc1 | -2 | 6.2* | -2 | 89 | 2 | -8 | 4
COc1cccc2cc(-c3cc(=O)oc4ccc(O)cc34)oc12 | 0 | 17* | 2 | 102 | 31 | -3 | 13*
CCOC(=O)N1CCN(C(=O)c2cccn3c(=O)c4cc(Br)ccc4nc23)CC1 | -5 | -1 | 0 | 108 | -2 | -3 | x
CCN(CC)C(=O)COc1cc(C)c(Cl)c(C)c1 | -1 | 37* | 0 | 103 | -6 | 8 | 1
CC1(C)CC(c2nc(-c3ccc([N+](=O)[O-])cc3)cs2)CCO1 (stereo unspecified) | -4 | 4.8* | -7 | 98 | -5 | -6 | 2
O=C(NCCN1CCOCC1)c1ccc(=O)oc1 | -6 | 5.4* | -1 | 98 | 0 | -3 | 4
N#C/C(=C/c1cccs1)c1ccccn1 | -5 | 5.1* | -1 | 110 | 1 | -3 | 5.4*
CS(=O)(=O)N1CCC[C@]2(CC[C@@H](CCC#N)O2)C1 | x | x | x | x | 0 | x | x
COC(=O)C1=C(C)N(Cc2ccc(C(F)(F)F)cc2)C(=NCc2ccc(C(F)(F)F)cc2)NC1c1cccc(C(F)(F)F)c1 (stereo unspecified) | x | -2 | x | x | 3 | x | x
COc1ccc(-c2cc(C(F)(F)F)nc(SCc3cccc(C(=O)O)c3)n2)cc1 | -3 | -1 | 6 | 89 | 5 | 0 | x
O=c1oc2ccc([N+](=O)[O-])cc2c(N2CCOCC2)c1[N+](=O)[O-] | x | 5.1* | x | x | 2 | x | 1
Cc1ccc(-c2cc(C(=O)O)c3ccccc3n2)s1 | -2 | 5.4* | 1 | 92 | 5 | -6 | 3
CCOc1cc(/C=N/NC(=O)N/N=C/c2ccc(O)c(OCC)c2)ccc1O | x | 5.5* | x | 106 | 4 | x | 4
COc1cccc(CN2CCC2(C)C(=O)NCc2cccc(C(F)(F)F)c2)c1OC (stereo unspecified) | 5 | -1 | x | x | 0 | -3 | x
CCOC(=O)c1sc(C)c2c(=O)n(CC)nnc12 | -4 | 5.7* | -1 | 105 | -3 | -2 | 3
Cc1ccsc1/C=N/NC(=O)C(=O)NCC(C)C | -3 | 5.6* | 2 | 100 | -1 | -7 | 3
NC(=O)COc1ccc2oc(=O)cc(-c3cc4ccccc4o3)c2c1 | -4 | 23* | 0 | 101 | 14 | 2 | 20*
O=C(/C=C/c1ccccc1)NNC1=NS(=O)(=O)c2ccccc21 | -5 | 4.8* | 1 | 92 | 5 | -1 | 5.5*
COc1cc(N2CCCC2)ccc1C=O | -9 | 6.8* | -1 | 109 | 1 | -5 | 3
C(=C\c1ccccc1)/C=N/Nc1nc(N2CCOCC2)nc(N2CCOCC2)n1 | -3 | 7.5* | 0 | 83 | -5 | 4 | 6.8*
C/C=C\C=C/C(=O)Nc1cccc(C2=NOC3(C2)C[C@H](C(N)=O)N(C(=O)CC)C3)c1 (stereo partly specified) | -4 | 2 | 1 | 87 | 15 | -8 | x
SMILES | MsrA act | MsrA inh | DAGLB inh | DSG3 Ab inh | rCAG binder | NadD inh | MsrA conf
CCCCNC(=O)Nc1nc2ccccc2s1 | 1 | 1 | 0 | 98 | 1 | 5 | x
C/C(=N\NC(=O)c1cc([N+](=O)[O-])cc([N+](=O)[O-])c1)c1ccco1 | 1 | 2 | -1 | 100 | 4 | -1 | x
C=CCN1C(=O)[C@@H](CC(=O)N2CCOCC2)[C@]2(C(=O)OC)CCCCC=C12 | x | x | x | x | 1 | x | x
CCOc1cc(S(=O)(=O)NC2CC2)c(OCC)cc1-n1cnnn1 | -2 | 25* | -3 | 98 | -2 | 3 | 23*
CCNC(=O)C1(C)CCCN(C(=O)c2cc(C)n(C(C)(C)C)n2)C1 (stereo unspecified) | 0 | 0 | x | x | 0 | 3 | x
CCOC(=O)c1csc(NC(=O)C2CCCN(S(=O)(=O)c3cc(OC)ccc3OC)C2)n1 (stereo unspecified) | x | x | x | x | 1 | x | x
O=C(O)c1ccc(/C=C2\SC(=S)N(NC(=O)c3ccccc3[N+](=O)[O-])C2=O)cc1 | -8 | 4.8* | -1 | 95 | 5 | -6 | 4
NC(=N\N=Cc1ccco1)/C(N)=N/N=Cc1ccco1 | 0 | 4.8* | 1 | 105 | 8 | 4 | 6.4*
COc1ccccc1C(=O)N/N=C/c1c[nH]c2ccccc12 | -2 | 2 | 0 | 99 | 2 | -3 | x
CN(C)c1ccc(/C=N/NC(=O)c2ccn(C)n2)cc1 | -4 | 6.3* | 0 | 107 | -4 | -9 | 4
CSCCC(C(=O)NC1CCCC1)n1c(C2CCCC2)nc2ccccc21 (stereo unspecified) | x | 1 | x | x | 5 | x | x
N#CC1=C(N)Oc2cc3ccccc3cc2C1c1cccnc1 (stereo unspecified) | -5 | 7.6* | 4 | 107 | -4 | 3 | 2
COC(=O)[C@@]12CCCCC=C1N(CCc1ccc(Cl)cc1)C(=O)[C@H]2CC(=O)NCc1cccc(C(F)(F)F)c1 | x | x | x | x | 3 | x | x
O=C(c1ccco1)N1CC2(CC(c3ccc(Cl)cc3)=NO2)CN1Cc1ccc(Br)cc1 (stereo unspecified) | -3 | 0 | -3 | 101 | 6 | 13 | x
N#CC1=C(N)Oc2c(ccc3cccnc23)C1c1cccnc1 (stereo unspecified) | -3 | 2 | 1 | x | 4 | 9 | x
COc1cc(COc2ccc3c(C)c(CCC(=O)O)c(=O)oc3c2)cc(OC)c1OC | -1 | 1 | 0 | 92 | 12 | -7 | x
COCCNC(=O)/C(C#N)=C/c1cccc(/C=C(\C#N)C(=O)NCCOC)c1 | -2 | -1 | 1 | 94 | 1 | -6 | x
NC(=S)NN=Cc1cc(-c2cccc(N)c2)ccn1 | -1 | 3 | 3 | 104 | 6 | 3 | x
O=C1NC(Cc2ccc(O)cc2)c2nc3cc(Cl)ccc3c(=O)n2-c2cc(Cl)ccc21 (stereo unspecified) | 0 | 1 | 5 | 102 | 9 | 11 | x
O=Cc1ccc(N2CCCC2)c([N+](=O)[O-])c1 | -4 | 6.7* | -3 | 100 | -1 | -2 | 4.8*
